PNC assembly inh: inhibitors of perinucleolar compartment assembly; PC3M PTB-GFP, PNC prevalence imaging, 16 h; active compounds read low; activity change (PNC), negative = inhibition, % at 10 µM; 140,000 tested, 3.1% active;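 active means readout at or below -70, meaning at least 70% loss of cells showing the perinucleolar compartment, a nuclear body marking cancer cells; inconclusive means readout between -30 and a set limit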;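 further: plate controls were DMSO wells for no effect and camptothecin positive control wells for full effect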
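Compounds are pinned in duplicate onto adhered PC3M cells stably expressing GFP-tagged PTB and incubated 16 h at 37 C. Cells are then fixed, nuclei stained with Hoechst, and PNC-positive cells counted.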
12-hLO inh: blocks human 12-lipoxygenase activity; P18054; purified 12-hLO, xylenol orange hydroperoxide absorbance; Potency, µM (highest dose often 57.1 µM), for inactives: at the top dose activity change, negative = inhibition, hits mostly inhibitors; 150,000 tested, 0.12% active; AID 1452; further: potency means the concentration at half of the fitted maximal effect; nearly all actives have a fitted effect of over 55% in size
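Xylenol orange chromogenic assay: hydroperoxide from 12hLO oxidises Fe(II), giving red-shifted Fe(III)-XO absorbance. Conditions: 150 nM enzyme, 40 uM arachidonic acid, 25 mM Hepes pH 7.0, 0.01% Triton X-100, 30 min, room temperature.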
IMPase Li cell: IMPase inhibition in cells with lithium potentiation | CHO-M1 cells, IP1 TR-FRET (IP-One), carbachol + lithium | AID 1457 | 210,000 tested, 0.35% active | Potency, µM (doses to about 59.4 µM), for inactives: top-dose activity, negative = IMPase inhibition, hits mostly inhibitors;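 further: IP1 builds up when IMPase is blocked and the TR-FRET signal falls; potency means the concentration at half of the fitted maximal effect; plate controls were basal vehicle for no effect and high inhibitor control for full effect; nearly all actives have a fitted effect of over 50% in size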
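Test compounds were applied to CHO-M1 cells previously cultured for 16–30 h at 2000 per well. A small lithium amount accompanied them; after 30 min at 37C, IP1 was quantified by TR-FRET.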
HPGD inh: inhibitors of human 15-hydroxyprostaglandin dehydrogenase (HPGD) | P15428 | purified HPGD, NADH fluorescence kinetic, PGE2 substrate | Potency, µM, without a hit: at the highest dose activity change, negative = inhibition, hits mostly inhibitors | 150,000 tested, 4.3% active; active means well fitted inhibition curve with a large enough effect, not every such curve was filed as active; inconclusive means small, poorly fitted or top-dose-only effect, or another doubt; inactive means no such curve, though single readings can be large or run the other way; further: potency means the concentration at half of the fitted maximal effect
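NADH formation kinetics: reaction with 30 uM PGE2 and 1 mM NAD+ (final), 20 nM enzyme, Tris-HCl pH 8 with Tween 20, after 15 min compound preincubation at room temperature. Fluorescence change, last versus first of five reads.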
IMPase inh: IMPase inhibition in cells | P97697 | 120,000 tested, under 10 active | AID 901 | CHO-M1 cells, IP1 accumulation, HTRF TR-FRET ratio | inhibition (IP1 accumulation), % at 46.1 µM; active means well fitted curve in the direction sought with a large enough effect in the signal ratio, not every such curve was filed as active; inconclusive means small, poorly fitted or top-dose-only effect, or a change in a side signal; inactive means no such curve, though single readings can be large or run the other way; the % refers to the signal ratio;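 further: cells stimulated with carbachol in lithium chloride buffer; plate controls were DMSO basal wells for no effect and reference inhibitor wells for full effect; higher means more IMPase inhibition seen as more IP1 and lower FRET ratio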
Target sequence (P97697 whole entry, looked up): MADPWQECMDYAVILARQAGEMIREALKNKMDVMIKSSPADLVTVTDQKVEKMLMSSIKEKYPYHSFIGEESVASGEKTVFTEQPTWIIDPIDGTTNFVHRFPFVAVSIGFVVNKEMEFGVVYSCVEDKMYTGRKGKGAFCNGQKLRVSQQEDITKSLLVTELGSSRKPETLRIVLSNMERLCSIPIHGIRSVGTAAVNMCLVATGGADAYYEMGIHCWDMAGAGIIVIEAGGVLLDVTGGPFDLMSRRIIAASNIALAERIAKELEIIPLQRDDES
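Seeded CHO-M1 cells were dosed with compound at up to 46 uM, stimulated with carbachol for 30 min, then lysed in IP-One detection reagents. Higher IP1 lowers the TR-FRET signal.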
ALDH1A1 block: blocks purified human ALDH1A1 activity; P00352; Purified ALDH1A1, NADH fluorescence, propionaldehyde substrate; Potency, µM (top dose mostly 75.3 µM), for the others: top-dose activity, negative = inhibition, most hits filed as inhibitors; 220,000 tested, 7.3% active; AID 1030; active means well fitted inhibition curve with a large enough effect, not every such curve was filed as active; inconclusive means small, poorly fitted or top-dose-only effect, or another doubt; inactive means no such curve, though single readings can be large or run the other way;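 further: potency means the concentration at half of the fitted maximal effect; plate controls were no enzyme wells and a reference inhibitor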
Target sequence (P00352 whole entry, looked up): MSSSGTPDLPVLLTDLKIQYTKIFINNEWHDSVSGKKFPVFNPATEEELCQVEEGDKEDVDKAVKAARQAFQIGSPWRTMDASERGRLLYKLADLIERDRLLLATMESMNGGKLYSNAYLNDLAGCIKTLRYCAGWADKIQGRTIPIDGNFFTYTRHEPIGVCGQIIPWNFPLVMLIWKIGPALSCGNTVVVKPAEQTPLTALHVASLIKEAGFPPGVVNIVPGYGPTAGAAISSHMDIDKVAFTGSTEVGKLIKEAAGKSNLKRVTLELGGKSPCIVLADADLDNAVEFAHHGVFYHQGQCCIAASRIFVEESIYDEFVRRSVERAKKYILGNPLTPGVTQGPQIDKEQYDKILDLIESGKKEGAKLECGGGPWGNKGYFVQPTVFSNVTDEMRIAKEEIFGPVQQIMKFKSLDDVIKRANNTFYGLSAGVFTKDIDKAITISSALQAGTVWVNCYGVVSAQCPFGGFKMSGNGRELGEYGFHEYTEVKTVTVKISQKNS
* marks the source's active call; other numbers are inactive results; ? = inconclusive; . = no result shown; [ ] = remark or other dose. Compounds with a hit are over-represented: about 11% of the library has one in this group of screens. Unless noted, the call rests on the fitted dose curve; in most records, active means well fitted curve in the direction sought with a large enough effect; inconclusive means small, poorly fitted or top-dose-only effect, or another doubt; inactive means no such curve, though single readings can be large; an effect the other way counts as inactive or inconclusive. Unless noted, on the % scale 0 is the no-effect control and ±100 the full control effect.

SMILES	PNC assembly inh	12-hLO inh	IMPase Li cell	HPGD inh	IMPase inh	ALDH1A1 block
O=C(NCc1ccccn1)c1ccc2ccccc2n1	88.9	2.9%	0.1%	-17.1%	0.8	-5.6%
COc1cc(CNc2ccc3[nH]c(=O)[nH]c3c2)ccc1OCC(=O)NC(C)(C)C	?	-7.4%	31.4%[38.3 µM]	?	?	?
O=C(c1ccc(CNc2c(N3CCCC3)c(=O)c2=O)cc1)N1CCc2ccccc2C1	?	-1.7%	17.7%[38.3 µM]	3.55µM*	6.1	10.3%
COc1cccc(C(=O)Nc2ccc(S(=O)(=O)Nc3nccc(C)n3)cc2)c1	?	0.2%	5.5%	28.2µM*	.	-11.1%
CC1(C)CC(=O)C2=C(C1)OC(c1cccs1)C(C#N)=C2N (configuration not stated)	-2.5	-6.3%	19.7%[38.3 µM]	-15.6%	5.2	11.2µM*
CN(C)Cc1c(O)c(Cl)cc2c3c(c(=O)oc12)CCCC3	20.4	-4.6%	?	?	?	?
CC(NC(=O)CNC(=S)N(Cc1cccs1)C1CCCC1)c1ccccc1 (configuration not stated)	.	.	15.3%	.	.	15.8µM*
Cc1nc2c3ccccc3nc(SCC(=O)N3CC(C)CC(C)C3)n2n1 (configuration not stated)	16.5	-0.4%	-9.8%[38.3 µM]	?	9.1	7.08µM*
CC(=NC1CCCC1)c1c(C)[nH]n(-c2nc3ccccc3s2)c1=O	-0.4	1.8%	3.3%[38.3 µM]	-16.1%	4.6	14.1µM*
COC(=O)/C(=C/c1ccco1)NC(=O)c1ccco1	-3.6	-1.0%	4.5%	-16.6%	.	10µM*
COc1ccccc1CNC(=O)C(=O)NCC1CCCO1 (configuration not stated)	-28.1	1.6%	1.7%	-8.6%	-4.5	-3.5%
O=C(CCN1CCN(S(=O)(=O)c2ccc(Cl)cc2)CC1)Nc1ccccc1F	.	.	4.7%	.	.	?
O=C(O)[C@H]1CC=CC[C@@H]1C(=O)Nc1cccc(O)c1	.	5.5%[11.4 µM]	-6.1%	-8.0%	.	-0.2%[13.5 µM]
Cc1cc(C(=O)Nc2nc3c(s2)CCCC3)no1	-106.7*	1.3%	20.8%[38.3 µM]	-17.6%	3.5	11.2µM*
CCOC(=O)C1CCCN(C2CC(=O)N(c3ccc(C)cc3)C2=O)C1 (configuration not stated)	44.3	3.4%	24.3%[38.3 µM]	-5.4%	-1.7	-7.8%
CCOC(=O)N/N=C(\C)c1cccs1	.	.	13.4%	.	.	4.7%
Cc1ccc(NC2=C(Cl)C(=O)c3ccccc3C2=O)cc1	-13.9	0.7%	.	.	-6.1	4.3%
CCCCCN=c1ccn(Cc2ccccc2)c2ccccc12	.	-6.7%	29.7%	-3.0%	18.9	-7.6%
O=C(c1cccs1)c1cn(CCOc2ccc(F)cc2)c2ccccc12	.	.	.	.	-2.3	.
COCCn1c(=O)c(-c2cccs2)nc2cnc(N3CCNCC3)nc21	.	.	2.8%	.	.	?
Cc1ccc(S(=O)(=O)Oc2ccc(N=Nc3ccc(-c4ccc(N=Nc5c(O)ccc6cc(S(=O)(=O)O)cc(S(=O)(=O)O)c56)c(C)c4)cc3C)cc2)cc1	.	?	-0.3%	-22.4%	.	?
CCc1nnc(NC(=O)CSc2nnc(CNc3ccc(F)cc3)n2C2CCCCC2)s1	44.3	-8.1%	-0.9%[38.3 µM]	-8.7%	-9.0	10µM*
CCOC(=O)CCN1C(=O)[C@H]2[C@H]3[C@H](O)[C@H](O)C/C(=N/O[C@@H]4O[C@@H](COC(C)=O)[C@@H](OC(C)=O)[C@@H](OC(C)=O)[C@H]4OC(C)=O)[C@@H]3CC[C@@H]2C1=O	.	.	.	.	.	-1.0%[13.5 µM]
Fc1ccc(C2c3[nH]c4ccccc4c3CCN2Cc2cccn2-c2ncccn2)cc1 (configuration not stated)	.	.	6.7%	.	.	10µM*
O=C(C1CCC(CNS(=O)(=O)c2cccc3cccnc23)CC1)N1CCc2ccccc21 (configuration not stated)	-20.0	1.0%	-3.9%[38.3 µM]	?	16.3	1.26µM*
SMILES	PNC assembly inh	12-hLO inh	IMPase Li cell	HPGD inh	IMPase inh	ALDH1A1 block
N#Cc1cn(CCCOc2ccccc2)c2ccccc12	7.9	-5.6%	18.1%	-24.3%	12.3	-10.2%
COc1cc(C(=O)N/N=C/C2CC=CCC2)cc(OC)c1OC (configuration not stated)	-24.7	-2.7%	-0.7%	-9.6%	.	11.2µM*
O=C1C2C3C=CC(C3)C2C(=O)N1c1cccc(N2C(=O)C3C4C=CC(C4)C3C2=O)n1 (configuration not stated)	-98.8*	2.4%	15.5%[38.3 µM]	-1.9%	0.2	-5.7%
CCC(C)NC(=O)c1ccc2c(c1)N(Cc1ccccc1)C(=O)CS2 (configuration not stated)	.	.	?	.	.	-15.7%
OC(c1cccs1)(c1cccs1)C1C[N+]2(CF)CCC1CC2 (configuration not stated)	-98.2*	-3.2%	32.5%	-4.8%	16.0[1.84 µM]	7.3%
Cc1ccc(O)c(-c2cc(C(=O)Nc3ccc(S(=O)(=O)N4CC(C)OC(C)C4)cc3)[nH]n2)c1 (configuration not stated)	8.9	-1.6%	3.0%	12.6µM*	10.7	2.9%
CCOCC(=O)N1CCCC(C(=O)OCC)C1 (configuration not stated)	?	1.5%	-8.6%[38.3 µM]	-1.9%	-2.6	3.55µM*
COC(=O)c1ccc(C)cc1	.	-1.6%	1.1%	-8.4%	.	-10.3%
CCCCn1c(SCC(=O)NCc2ccco2)nc2ccccc2c1=O	-8.2	-4.2%	36.8%[38.3 µM]	-10.5%	0.1	-6.3%
O=c1cnc2cnc(Oc3ccccc3)nc2n1C1CC1	.	.	5.5%	.	.	?
Cc1ccccc1OCCc1c(C)[nH]c(=S)[nH]c1=O	.	.	6.2%	.	.	20µM*
Cc1c(C(=O)c2ccc(Cl)c([N+](=O)[O-])c2)c2ccccn2c1CCC#N	11.9	-1.3%	3.3%	-17.2%	.	?
COc1ccc(-c2nc3cnc(N4CCOCC4)nc3n(Cc3cccc(OC)c3)c2=O)cc1	.	.	15.8%	.	.	?
NCCC[C@@](N)(C(=O)O)C(F)F	.	-4.0%	.	.	-1.0	.
COC(=O)c1cc(NC(=O)CSC2=NCCS2)cc(C(=O)OC)c1	.	.	9.7%	.	.	12.6µM*
O=C(Cn1cnc2c(cnn2-c2ccc(Cl)cc2)c1=O)NCCc1ccccc1	-24.1	-2.1%	12.6µM*	-10.8%	0.2	-2.1%
Cc1cc(Cl)ccc1Nc1sc(C(=O)c2cc3cc(Cl)ccc3o2)c(N)c1C#N	.	-9.6%[11.4 µM]	4.6%	-4.6%	.	-1.1%[13.5 µM]
Cc1nc(C)c(C(=O)N/N=C/c2cn(C)c3ccccc23)s1	-5.1	-3.4%	22.0%[38.3 µM]	-10.9%	2.4	0.5%
O=C(N/N=C\c1coc2ccccc2c1=O)c1ccco1	.	.	.	.	.	1.58µM*
CCOC(=O)c1sc2nc3n(c(=O)c2c1C)CCC(C)CC3 (configuration not stated)	47.3	-1.8%	34.5%[38.3 µM]	25.1µM*	0.3	11.2µM*
CC1CC[C@@]2(OC1)OC1CC3C4CC[C@H]5CC(O)CC[C@@]5(C)C4CC[C@]3(C)C1C2C (some centres not stated)	.	-0.6%	7.3%	-11.1%	.	1.1%
Cc1cc(C)nc(SCC(=O)N/N=C/c2cccn2-c2cccc(C(F)(F)F)c2)n1	-108.4*	-8.4%	0.3%[38.3 µM]	-7.7%	10.0	-0.5%
CCCCS(=O)(=O)N1C2=NC(C(=O)OC)=C(C(=O)OC)[C@@H]3N(C)c4ccccc4[C@]23C[C@H]1C(=O)OC	.	0.1%[11.4 µM]	-0.5%	-5.4%	.	6.2%[13.5 µM]
O=C(CNC(=S)N(Cc1ccccc1)Cc1ccccc1F)NCc1ccccc1	.	.	9.4%	.	.	10µM*

Screens deposited in PubChem BioAssay by National Center for Advancing Translational Sciences (NCATS).
